Data from PubChem BioAssay (Tox21).
Where “and” joins values, the source holds several entries; their conditions need not be identical. Equal entries are not always repeated. Results filed as inconclusive are left out. A call without a number means that no potency is given here. A structure can be active in one record and inactive in another. Calls of active or inactive are those of the source. Unless noted, the call rests on the fitted dose curve; in most records, active means well fitted cell-killing curve with a large enough effect in the repeat runs; inconclusive means weak or mixed curves, or effect the other way; inactive means no such curve, though single readings can be large or run the other way.

Biological target: Peroxisome proliferator-activated receptor delta (Homo sapiens) (UniProt Q03181)
Sequence (Q03181 whole entry, looked up): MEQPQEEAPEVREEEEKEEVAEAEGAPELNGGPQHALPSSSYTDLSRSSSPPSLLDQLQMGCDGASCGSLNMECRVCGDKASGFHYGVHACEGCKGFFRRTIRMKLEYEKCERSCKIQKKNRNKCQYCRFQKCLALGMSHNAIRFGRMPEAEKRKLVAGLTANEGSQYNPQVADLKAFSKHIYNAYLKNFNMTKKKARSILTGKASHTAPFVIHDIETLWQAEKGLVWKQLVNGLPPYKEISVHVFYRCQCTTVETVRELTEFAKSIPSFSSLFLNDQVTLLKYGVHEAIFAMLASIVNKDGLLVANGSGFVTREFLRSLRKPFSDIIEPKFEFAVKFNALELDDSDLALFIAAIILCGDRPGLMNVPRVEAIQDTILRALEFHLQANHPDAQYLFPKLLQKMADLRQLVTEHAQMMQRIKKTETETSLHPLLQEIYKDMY
Test: qHTS assay to identify small molecule antagonists of the peroxisome proliferator-activated receptor delta (PPARd) signaling pathway (AID 743215; active means well fitted inhibition curve with a large enough effect in the signal ratio in the repeat runs, not every such curve was filed as active; the % refers to the signal ratio;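 further: cells stimulated with agonist L165041 at 300 nM final during compound exposure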)
Conditions: HEK293H PPARd-UAS-bla, beta-lactamase FRET ratio, antagonist, 17 h; series mostly up to 62 µM; ratio activity, negative = inhibition: at the top concentration
Procedure, shortened: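 Here, a reporter line (HEK293H, beta-lactamase under a UAS) measures PPARd signaling. Compounds are tested against agonist L165041 at 300 nM final concentration over 17 h at 37 C, with fluorescence read after substrate.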

Row | SMILES | ratio activity, negative = inhibition | outcome
1 | CCCCCCCCCC(=O)O | 4.01% (inactive) | 
2 | NS(=O)(=O)c1cc2c(cc1Cl)NC=NS2(=O)=O |  | inactive
3 | CC(C)Cc1ccccc1 | -1.19% (inactive) | 
4 | Clc1cc(Cl)c(Cl)cc1Cl |  | inactive
5 | CCCCC(CC)COC(C)=O (stereo not given) |  | inactive
6 | NCCNCCNCCNCCN |  | inactive
7 | CCOC(=O)C1OC1c1ccccc1 (stereo not given) |  | inactive
8 | CC1COc2ccccc2N1C(=O)C(Cl)Cl (stereo not given) |  | inactive
9 | CCCCCCCCC |  | inactive
10 | Cc1cc(O)cc(C)c1Cl |  | inactive
11 | CC1=C(/C=C/C(C)=C/C=C/C(C)=C/CO)C(C)(C)CCC1 | -17.6% [at 80.4 µM] (inactive) | 
12 | CC1(C)O[C@@H]2C[C@H]3[C@@H]4C[C@H](F)C5=CC(=O)CC[C@]5(C)[C@H]4[C@@H](O)C[C@]3(C)[C@]2(C(=O)CO)O1 | 15.5% (inactive) | 
13 | Nc1nc2ncc(CNc3ccc(C(=O)N[C@@H](CCC(=O)O)C(=O)O)cc3)nc2c(=O)[nH]1 |  | inactive
14 | ClC1=C(Cl)C(Cl)(Cl)C(Cl)=C1Cl | 16.9% (inactive) | 
15 | CS(=O)(=O)c1ccc([C@@H](O)[C@@H](CO)NC(=O)C(Cl)Cl)cc1 |  | inactive
16 | OC1CCCC1 |  | inactive
17 | CC(C)(N=C=O)c1cccc(C(C)(C)N=C=O)c1 |  | inactive
18 | OCCOCCOCCOCCO |  | inactive
19 | C=C1C2CCC(C2)C1(C)C (stereo not given) | 3.08% [at 80.4 µM] (inactive) | 
20 | O=S(=O)(Oc1ccc(Cl)cc1Cl)c1ccccc1 |  | inactive

Row | SMILES | ratio activity, negative = inhibition | outcome
21 | C[C@@H]1O[C@@H](OC[C@H]2O[C@@H](Oc3c(-c4ccc(O)c(O)c4)oc4cc(O)cc(O)c4c3=O)[C@H](O)[C@@H](O)[C@@H]2O)[C@H](O)[C@H](O)[C@H]1O |  | inactive
22 | Cn1c([N+](=O)[O-])cnc1COC(N)=O |  | inactive
23 | CC(C)(C)C1CCC(O)CC1 (stereo not given) | 1.47% [at 80.4 µM] (inactive) | 
24 | C=C1CC[C@H](O)CC1=C/C=C1\CCC[C@]2(C)[C@@H]([C@H](C)/C=C/[C@H](C)C(C)C)CC[C@@H]12 | 2.42% (inactive) | 
25 | CC1=C(CC(=O)O)c2cc(F)ccc2/C1=C\c1ccc(S(C)=O)cc1 (stereo not given) | 1.33% (inactive) | 
26 | CCOC(=O)/C=C\C(=O)OCC |  | inactive
27 | CCCCC(CC)C(=O)OCCOCCOCCOC(=O)C(CC)CCCC (stereo not given) | 0.794% [at 80.4 µM] (inactive) | 
28 | O=[N+]([O-])C(CO)(CO)CO |  | inactive
29 | CC1CC(OC(=O)c2ccccc2O)CC(C)(C)C1 (stereo not given) |  | inactive
30 | CCCCC(CC)COC(=O)/C=C\C(=O)OCC(CC)CCCC (stereo not given) |  | inactive
31 | Oc1c(Cl)cc(Cl)c(Cl)c1Cl |  | inactive
32 | CCCCCCCCCCCCN |  | inactive
33 | C=C(C)C(=O)OCCC[Si](OC)(OC)OC | -0.192% (inactive) | 
34 | COC(=O)c1ccccc1O | 11% (inactive) | 
35 | Cc1ccc(C)c(C)c1 |  | inactive
36 | C=C(C)C(=O)OCCCCCCCCCCCC |  | inactive
37 | Nc1cc(-c2ccncc2)c[nH]c1=O |  | inactive
38 | O=C1CCCCC1 |  | inactive
39 | CCc1ccc(O)cc1 |  | inactive

System: not listed separately
Test: qHTS assay to identify small molecule agonists of the farnesoid-X-receptor (FXR) signaling pathway - cell viability counter screen (AID 743218); further: nearly all actives have a fitted effect of over 45% in size; further: potency means the concentration at half of the fitted maximal effect
Conditions: FXR-bla HEK293T viability, CellTiter-Glo luminescence, 16 h; series mostly up to 62.6 µM; viability change, negative = cytotoxic: at the top concentration
Procedure, shortened: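 Quantitative HTS counter screen measuring ATP-based viability via CellTiter-Glo luminescence in HEK 293T cells carrying a UAS-driven beta-lactamase reporter, after 16 h compound exposure at 37 C.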

Row | SMILES | viability change, negative = cytotoxic | Potency
40 | CCCCCCCCCC(=O)O | 8.65% [at 81.1 µM] (inactive) | 
41 | NS(=O)(=O)c1cc2c(cc1Cl)NC=NS2(=O)=O |  | inactive
42 | CC(C)Cc1ccccc1 | 6.24% (inactive) | 
43 | Clc1cc(Cl)c(Cl)cc1Cl |  | inactive
44 | CCCCC(CC)COC(C)=O (stereo not given) | 14% (inactive) | 
45 | NCCNCCNCCNCCN |  | inactive
46 | CCOC(=O)C1OC1c1ccccc1 (stereo not given) | 12.6% (inactive) | 
47 | CC1COc2ccccc2N1C(=O)C(Cl)Cl (stereo not given) |  | inactive
48 | CCCCCCCCC |  | inactive
49 | Cc1cc(O)cc(C)c1Cl |  | inactive
50 | CC1=C(/C=C/C(C)=C/C=C/C(C)=C/CO)C(C)(C)CCC1 | 3.51% [at 81.1 µM] (inactive) | 
51 | CC1(C)O[C@@H]2C[C@H]3[C@@H]4C[C@H](F)C5=CC(=O)CC[C@]5(C)[C@H]4[C@@H](O)C[C@]3(C)[C@]2(C(=O)CO)O1 |  | inactive
52 | Nc1nc2ncc(CNc3ccc(C(=O)N[C@@H](CCC(=O)O)C(=O)O)cc3)nc2c(=O)[nH]1 |  | inactive
53 | ClC1=C(Cl)C(Cl)(Cl)C(Cl)=C1Cl |  | inactive
54 | CS(=O)(=O)c1ccc([C@@H](O)[C@@H](CO)NC(=O)C(Cl)Cl)cc1 |  | inactive
55 | OC1CCCC1 | 1.67% (inactive) | 
56 | OCCOCCOCCOCCO |  | inactive
57 | C=C1C2CCC(C2)C1(C)C (stereo not given) | 50.9% (inactive) | 

Row | SMILES | viability change, negative = cytotoxic | Potency
58 | O=S(=O)(Oc1ccc(Cl)cc1Cl)c1ccccc1 |  | inactive
59 | C[C@@H]1O[C@@H](OC[C@H]2O[C@@H](Oc3c(-c4ccc(O)c(O)c4)oc4cc(O)cc(O)c4c3=O)[C@H](O)[C@@H](O)[C@@H]2O)[C@H](O)[C@H](O)[C@H]1O | 0.329% (inactive) | 
60 | Cn1c([N+](=O)[O-])cnc1COC(N)=O | -3.96% (inactive) | 
61 | CC(C)(C)C1CCC(O)CC1 (stereo not given) |  | inactive
62 | CC1=C(CC(=O)O)c2cc(F)ccc2/C1=C\c1ccc(S(C)=O)cc1 (stereo not given) |  | inactive
63 | CCOC(=O)/C=C\C(=O)OCC |  | inactive
64 | CCCCC(CC)C(=O)OCCOCCOCCOC(=O)C(CC)CCCC (stereo not given) | 8.15% (inactive) | 
65 | O=[N+]([O-])C(CO)(CO)CO |  | inactive
66 | CC1CC(OC(=O)c2ccccc2O)CC(C)(C)C1 (stereo not given) |  | inactive
67 | CCCCC(CC)COC(=O)/C=C\C(=O)OCC(CC)CCCC (stereo not given) |  | inactive
68 | CCCCCCCCCCCCN |  | inactive and 43.6 µM (active)
69 | C=C(C)C(=O)OCCC[Si](OC)(OC)OC |  | inactive
70 | COC(=O)c1ccccc1O |  | inactive
71 | Cc1ccc(C)c(C)c1 |  | inactive
72 | C=C(C)C(=O)OCCCCCCCCCCCC |  | inactive
73 | Nc1cc(-c2ccncc2)c[nH]c1=O | 23.8% (inactive) | 
74 | O=C1CCCCC1 |  | inactive
75 | CCc1ccc(O)cc1 |  | inactive
